Test results reported in ChEMBL document CHEMBL3988442, “University of Dundee, Small-Polar-MMV Screening Library” (2021).
Hit rate of the full screen: of about 48,000 compounds, about 13,000 (27%) showed an effect of 50% or more. Some of the results follow.

Each molecule was assayed on Wolbachia pipientis (assay: Anti-Wolbachia Cell-Based Screen). Settings: 5 µM.
Assay type: functional
Design: scale not given: in the data most compounds retested in dose-response had high values

Row | Compound | Percent Effect [%]
1 | CSc1nc(C2CC2)nc(C)c1C(=O)NCc1ncc(C)o1 | 6.945
2 | NCCSc1nccc(-c2cnc(C3CC3)nc2-c2ccco2)n1 | 112.5
3 | CCc1c(O)nc(SCC(=O)N(CC)CC)n(C(C)CC)c1=O (stereo not drawn) | -0.2531
4 | Cn1c(-c2ccc(F)cc2)cn2cc(C(=O)N3CC[C@@H](O)C3)nc2c1=O | 4.586
5 | CN(Cc1n[nH]c2c1CCC2)C(=O)c1cccc(CCC(C)(C)O)c1 | 10.18
6 | CCOc1cc(CNc2cc(-c3nc(C)no3)ccn2)ccc1OC | -0.8232
7 | Cc1ccc(C(=O)NCCNC(=O)c2cncnc2C)cc1F | -5.207
8 | CC(C)NC(=O)CCNC(=O)c1cc(Br)cn1C(C)C | 8.916
9 | CC1(C(=O)NCc2ccsc2)CCOCC1 | 107.3
10 | Cc1noc2nc(C3CC3)c(Cl)c(C(=O)O)c12 | 111.5
11 | CCn1ncnc1C(NC(=O)CC1CCN(C(C)C)CC1)C1CC1 (stereo not drawn) | -0.6358
12 | COC(=O)c1cccn1C1CCN(CCN2C(=O)CCC2=O)CC1 | 85.14
13 | C[C@@H]1C[C@@H]2CCN(C(=O)c3cnccn3)C[C@H]2O1 | -10.48
14 | CCc1ccc(S(=O)(=O)N2CCC3(CC(C(=O)NC)=NO3)C2)cc1 (stereo not drawn) | 16.22
15 | O=C(Cc1cccs1)N1C[C@@H]2CC[C@H](C1)N(Cc1ccccn1)C2=O | 15.92
16 | Cc1nc(C2CCCN2C(=O)CCOCc2ccccc2)no1 (stereo not drawn) | 99.19
17 | Cc1cc(NC(=O)N2CCCC(O)C2)nn1-c1ccccc1Cl (stereo not drawn) | -23.68
18 | COc1c(CNCCC(=O)Nc2cccc(C)n2)c(C)nn1C | 6.6
19 | Cc1noc([C@H]2C[C@@H]3CCN(CC4CCOCC4)C[C@H]3O2)n1.O=C(O)C(F)(F)F | 8.046
20 | COC1CCN(C(=O)Cn2cccc(C(F)(F)F)c2=O)C1 (stereo not drawn) | -0.2293
21 | COCCO[C@@H]1CCN(c2cc(OC)ncn2)[C@H]1Cc1cnn(C)c1 | -2.108
22 | Cc1nc(O)cc(C2CCCN(C(=O)COCc3ccccc3)C2)n1 (stereo not drawn) | 12.86
23 | FC(F)(F)CN1CCC(CNc2nc3ccccc3o2)C1 (stereo not drawn) | 19.02

Row | Compound | Percent Effect [%]
24 | CCN1CCOCC12CCN(C(=O)c1ccsc1)CC2.O=C(O)C(F)(F)F | -8.879
25 | Cc1ccsc1-c1nnc(C2CCN(Cc3ccc(F)cc3)CC2)o1 | -8.577
26 | CO[C@@H]1CCN(c2nnc(C)s2)C[C@@H]1Cc1ccccc1.O=C(O)C(F)(F)F | 97
27 | CS(=O)(=O)NCc1cncc2c1CCN(C(=O)N1CCCC1)C2.Cl | 112.8
28 | Cc1nc(O)c2nnn(C[C@H]3CCCN3C(=O)c3ccccc3F)c2n1 | 81.62
29 | COc1ccc(CN2CCn3cncc3C2)cc1Cn1cncn1 | 18.87
30 | CC(C)CN(C(=O)Nc1cccc(C(=O)N(C)C)c1)C1CC1 | 4.006
31 | Cc1ccsc1CN(C)C(=O)c1ccc(N2CCOCC2)c(F)c1 | 8.665
32 | c1cncc(CNc2ncnc3c2CCN(Cc2ccsc2)CC3)c1 | -11.45
33 | Cc1cnc(N2CC[C@H]3[C@@H]2CCC(=O)N3c2cccnc2)nc1.O=C(O)C(F)(F)F.O=C(O)C(F)(F)F | -6.762
34 | CC(C)c1nnc(NC(=O)NCc2ccc(CO)c(F)c2)s1 | -3.606
35 | CC(=O)N1CCCc2ccc(S(=O)(=O)N3CCCCC3C)cc21 (stereo not drawn) | -24.19
36 | O=C(O)C(F)(F)F.O=S(=O)(c1cccc(F)c1)N1CC[C@H]2[C@H]1CCN2c1ncccn1 | -6.82
37 | CCCN(CCC)C1(Cc2cc(-c3cccc(O)c3)on2)COC1 | -7.184
38 | O=C(NCc1ccco1)[C@@H]1CCO[C@@H]2CCN(c3ccncn3)C[C@H]21.O=C(O)C(F)(F)F | -22.24
39 | COc1ccc(C(=O)NCc2cccnc2N2CCOCC2)o1 | -8.247
40 | CCOc1cc(C)nc(N2CCN(Cc3nccn3CC)CC2)n1 | -15.08
41 | CCCc1nc(N(C)CCN2CCCCCC2)c2cnn(C)c2n1 | 11.67
42 | CSCCc1n[nH]c2c1CN(S(=O)(=O)c1cn(C)c(C)n1)CC2 | 5.686
43 | CC(C)c1cc(CSCCC(=O)O)no1 | 33.59
44 | Cc1nccn1-c1ccc(=O)n(CCNC(=O)Cc2ccccc2)n1 | 251.7
45 | CC(C)NC(=O)N1CCC2(CCCO2)C1 (stereo not drawn) | 5.792
46 | c1ccc(CN2CCC(CNc3ncnc4c3CCNCC4)CC2)cc1 | 97.41

Row | Compound | Percent Effect [%]
47 | O=C(NCC1CC1)Nc1cnc2ccc(F)cc2c1O | 100.3
48 | CN(CC1CC1)S(=O)(=O)c1ccc(C(F)(F)F)cc1C#N | -1.577
49 | COc1ccc2[nH]cc(C3CCN(CCC(N)=O)CC3)c2c1 | -13.9
50 | CC(O)CN1CC2(CCC1=O)CCN(C(=O)c1cnn(C)c1)CC2 (stereo not drawn) | -4.211
51 | COc1ccccc1NCc1cscn1.Cl | -2.575
52 | CN1CCN(C(=O)NCCc2ccc(F)cc2)[C@H]2CS(=O)(=O)C[C@H]21 | 8.781
53 | CCc1nnnn1Cc1csc(N(C)C(C)=O)n1 | 97.38
54 | CCN(CC(=O)NC)C(=O)Cc1nc(-c2ccco2)oc1C | -1.768
55 | COc1ccc(Br)cc1SCCC(N)=O | 101.3
56 | COC[C@H]1CC[C@H]2[C@H](CCN2C(=O)c2ccncc2F)O1 | 114.1
57 | CC(CNC(=O)c1ccccc1Oc1cccnc1)N(C)C (stereo not drawn) | 3.869
58 | Cc1nc(C)c2c(n1)CCN(Cc1ccco1)CC2 | -8.406
59 | COc1ccc(OC)c(C2CCN(C3CCOCC3)C2)c1 (stereo not drawn) | 1.409
60 | CCN(CC)C(=O)[C@@H]1C[C@@H](NC(=O)c2ccn(C(C)(C)C)c2)CN1C | -2.553
61 | COc1cnc(N2CCCC(c3ncc[nH]3)C2)nc1 (stereo not drawn) | -2.958
62 | CCN(CC1CCCO1)C(=O)CSCC(=O)Nc1ccc(C)cc1 (stereo not drawn) | 18.9
63 | NS(=O)(=O)CC1CCN(c2ncccc2C(F)(F)F)CC1 | -0.5729
64 | Fc1ccc2nc([C@H]3CCNC3)[nH]c2c1 | -0.4881
65 | Cc1nc(N(C)CCCc2nccn2C)c2c(C)nn(C)c2n1 | -2.28
66 | COCCN1CC2(CCCN(c3ncc(Cl)cc3F)C2)CCC1=O (stereo not drawn) | 2.913
67 | Cl.O=C(N1CCCC1)N1CCc2c(CNc3ncccn3)cncc2C1 | -8.095
68 | C[S+]([O-])c1ccc(CNc2ccc(F)cc2OC(F)F)cc1 (stereo not drawn) | 0.9094
69 | CN(C)S(=O)(=O)N1CC(c2ccnc(Nc3ccccn3)n2)C1 | 81.46

Row | Compound | Percent Effect [%]
70 | CCc1cc(O)nc(C2CCCN(Cc3ccncc3)C2)n1 (stereo not drawn) | 119.5
71 | OC[C@@H]1CCCN1c1nccc(-c2c[nH]nc2-c2ccncc2)n1 | 132.9
72 | Cc1cc(C)n(Cc2cc(C(=O)N3CCCC3c3nccs3)n[nH]2)n1 (stereo not drawn) | 147.1
73 | Cc1nn(C)c(C)c1CNCc1ccnc(N2CCOCC2)c1 | 7.637
74 | Cc1cnn(C2CCCN(C(=O)c3ccc4c(c3)CCC4)C2)c1 (stereo not drawn) | 100.4
75 | COc1ncccc1CN1C[C@H](C(=O)N2CCCO2)[C@@H]2CCO[C@@H]2C1 | 0.1445
76 | COc1cccc(C(=O)NC(c2ccccn2)[C@H]2CC[C@H](CN)CC2)c1 (stereo partly drawn) | 98.61
77 | Cc1cc(CN(C)Cc2ncc(-c3cccs3)o2)no1 | -12.35
78 | Cn1c(C(F)(F)F)nn(CCNC(=O)CCc2ccccc2)c1=O | 8.562
79 | OC(CN1CCN(CC2CCCCC2)CC1)c1ccccc1 (stereo not drawn) | 21.16
80 | Cc1ccc(N2CCC3(CN(Cc4ccncc4)CCC3(F)F)C2)nn1.O=C(O)C(F)(F)F.O=C(O)C(F)(F)F (stereo not drawn) | 101.6
81 | Cc1csc(N2CCN(CCCN3CCCC3=O)CC2)n1 | -4.511
82 | Cc1cnn(C(C)C2CC2)c1NC(=O)c1ccncc1 (stereo not drawn) | -0.2997
83 | C[C@]1(O)CN(Cc2cscn2)CC[C@@H]1Oc1cccc(F)c1 | 131.8
84 | CC(C)c1nc(C2CCCN(C(=O)c3ccc4nncn4c3)C2)no1 (stereo not drawn) | 123.4
85 | CC1CN(C)CCN1C(=O)c1ccn(-c2cccc(Cl)c2)n1 (stereo not drawn) | -2.456
86 | Cc1nc(N2CCN(C)CC2)ncc1C(=O)N1CC(C)(C)C(C)(O)C1 (stereo not drawn) | -4.468
87 | O=C(N1CCCC1)N1CCn2c(nnc2C2CCCN2)C1 (stereo not drawn) | 124.8
88 | CCOc1ccc(NC2CCN(C3CC3)C2=O)cn1 (stereo not drawn) | -7.266
89 | CC(NC(=O)c1cc(-c2cccc(Cl)c2)no1)C(=O)N(C)C (stereo not drawn) | -38.11
90 | CCc1ccc(CN2CCN(CCOC)[C@@H]3CS(=O)(=O)C[C@@H]32)cc1 | -8.66
91 | c1cc2c(cc1C[C@@H]1CC[C@H](CN3CCCOCC3)O1)OCO2 | 5.044
92 | O=C(c1cc2c([nH]c1=O)CCC2)N1CCCCC1c1cccc(F)c1 (stereo not drawn) | -12.81

Row | Compound | Percent Effect [%]
93 | COCC(C)Nc1ccc(-c2nc(Cc3ccc(F)cc3)no2)cn1 (stereo not drawn) | -40.71
94 | Cn1cccc1C(=O)N[C@@H]1CN(Cc2cccs2)[C@@H]2COC[C@@H]21.O=C(O)C(F)(F)F | -0.8834
95 | CC(C)c1nccn1-c1cccc(C2CCCN2S(=O)(=O)N(C)C)n1 (stereo not drawn) | -5.176
96 | CC(C)c1cccc(-n2cc(O)c(C(=O)NCCCn3cccn3)n2)c1 | -4.081
97 | CCCC(=O)N1CCC(c2cc[nH]n2)C1 (stereo not drawn) | 112.5
98 | Cc1occc1C(=O)N1CCc2ncnc(-c3cnn(C)c3)c2CC1 | 2.959
99 | CCc1cnc(CN(C(C)=O)C2CCN(CCc3ccccc3)C2)o1 (stereo not drawn) | 104.1
100 | Cc1[nH]c2c(F)cccc2c1CC(=O)NCc1csc(N(C)C)n1 | -5.819
101 | CCN1CCCC(CNC(=O)C2(c3cccc(Cl)c3)CC2)C1 (stereo not drawn) | 3.483
102 | Cc1csc(CN(C)C(C)C(=O)N2CCc3ccccc3C2)n1 (stereo not drawn) | 7.72
103 | O=C(NCc1cc[nH]n1)N1CCC(Oc2ccccc2Cl)CC1 | -25.2
104 | O=S(=O)(NCCSc1nccn1C1CC1)c1ccccc1 | 5.63
105 | CCCn1ncc(C(=O)NC2CCN(C3CCOCC3)CC2)c1C | -3.665
106 | CC(=O)c1ccc(CN2C[C@@H](CN3CCC(O)CC3)[C@@H](CO)C2)cc1 | -12.65
107 | COc1ccccc1N1CCN(C(=O)CCn2ccc(C)n2)CC1 | 112.7
108 | CCCc1ccc(OC23CCCN(CC2)C3)c(OC)c1 (stereo not drawn) | 112.6
109 | Cn1ccnc1SCCNC(=O)CC1CCc2ccccc21 (stereo not drawn) | -4.259
110 | CN(Cc1nc(C(C)(C)C)no1)C1CCS(=O)(=O)C1 (stereo not drawn) | -19.08
111 | CS(=O)(=O)c1ccc(CNC(=O)NCc2cc[nH]n2)cc1 | 1.077
112 | CC(c1ccccc1Cl)N1CCN(C(=O)c2ccc(=O)[nH]c2)CC1 (stereo not drawn) | -13
113 | CCn1nnc(NCc2cc(Cl)cc(Cl)c2OC)n1 | 112
